A selection: hits, their analogues and other compounds. The true share with any hit is near 7.8%.
Lassa entry inh = Lassa virus entry inhibition; Lassa virus pseudotype entry inhibition, cell reporter; Potency, µM (highest dose often 37.9 µM), for inactives: at the top dose activity change, negative = inhibition, hits mostly inhibitors; 300,000 tested, 1.2% active; calls by dose curve; tested in HEK293 cells; further: potency means the concentration at half of the fitted maximal effect; nearly all actives have a fitted effect of over 50% in size
HCMV antiviral = blocks human cytomegalovirus replication; HFF cells, HCMV-luciferase reporter, 72 h; active compounds read low; activity change, negative = inhibition, % at 57.5 µM; 410,000 tested, 4.5% active; AID 1259415; in the data active means activity change below about -60%; inconclusive means no clear call, values can overlap the other calls; inactive means above about -39%
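Two compound doses tested in HFFs infected with HCMV-luciferase, MOI 1 PFU/cell, 72 h at 37C. Lysate luminescence read with OneGlo; data normalized against buffer-only and 10uM Salinomycin inhibitor controls.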
HCV inh = blocks hepatitis C virus | Potency, µM (highest dose often 41.8 µM), inactives show at the highest dose activity change, negative = inhibition, actives largely listed as inhibitors | 340,000 tested, 3.4% active | Huh7.5.1 HCVcc-Cre infection, luciferase reporter, 44 h; active means well fitted inhibition curve with a large enough effect; inconclusive means small, poorly fitted or top-dose-only effect, or another doubt; inactive means no such curve, though single readings can be large or run the other way; further: potency means the concentration at half of the fitted maximal effect
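Infectious HCV cell culture screen: compound-treated cells (1,000/well, pre-plated 4 h) are infected with HCVcc-Cre at roughly 0.5 moi and grown 44 h. Infection is quantified by luciferase signal after 15 min substrate incubation at room temperature.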
VACV mCherry inh = vaccinia inhibition (mCherry reporter); Vaccinia virus mCherry reporter infection, fluorescence; 310,000 tested, 0.63% active; Potency, µM (titrated, usually from 36.5 µM), inactives show at the highest dose activity change, negative = inhibition, most hits filed as inhibitors; calls by dose curve; tested in A549 cells; further: potency means the concentration at half of the fitted maximal effect; nearly all actives have a fitted effect of over 35% in size
MARV entry inh = Marburg virus entry inhibition; Marburg virus pseudotyped entry inhibition, cell reporter; Potency, µM (titrated, usually from 37.8 µM), for the others: top-dose activity change, negative = inhibition, most hits filed as inhibitors; 300,000 tested, 1.8% active; calls by dose curve; tested in HEK293 cells; further: potency means the concentration at half of the fitted maximal effect
Vaccinia Venus = vaccinia inhibition (Venus reporter); Vaccinia virus Venus reporter expression, fluorescence; Potency, µM (titrated, usually from 36.5 µM), for the others: at the top dose activity change, negative = inhibition, actives largely listed as inhibitors; 330,000 tested, 0.46% active; AID 720580; calls by dose curve; tested in A549 cells; further: potency means the concentration at half of the fitted maximal effect; nearly all actives have a fitted effect of over 30% in size
* marks the source's active call; other numbers are inactive results; i = inactive; u = inconclusive; x = not tested or not shown; [ ] = remark or other dose. On the % scale 0 is the no-effect control and ±100 the full control effect.

SMILES	Lassa entry inh	HCMV antiviral	HCV inh	VACV mCherry inh	MARV entry inh	Vaccinia Venus
CCN(CC)C(=O)[C@H]1C[C@H](CC(=O)NCC23CC4CC(CC(C4)C2)C3)C(=O)N2CCc3c([nH]c4ccc(Cl)cc34)[C@]12C	x	-35	u	u	x	10µM*
CC(=O)C1(O)Cc2c(O)c3c(c(O)c2C(OC2CC(N)C(O)C(C)O2)C1)C(=O)c1c(O)cccc1C3=O (centres undefined)	x	x	x	326%	x	413%
NS(=O)(=O)c1ccc(CNc2ncnc3sccc23)cc1	-1%	4	-5%	29%	2%[46.1 µM]	0%
CCCc1nc(SCC(=O)N2c3ccccc3CC2C)c2c(C)c(C)sc2n1 (centres undefined)	u	u	u	-2%	9.2µM*	-1%
Cc1cc(/C=C(/C#N)c2nc3ccccc3[nH]2)c(C)n1-c1cc(C(=O)O)cc(C(=O)O)c1	19%[46.1 µM]	18	2%	i	14%[46.1 µM]	0%
COc1cc2nc(N3CCCN(C)CC3)nc(N(C)C)c2cc1OC	x	x	x	-26%	x	-21%
O=C1CC(c2ccccc2)NC(=O)N1 (centres undefined)	-3%	-99*	11%	x	-3%	-7%
Cc1cc(C)c2nc(NNC(=O)c3ccc(S(=O)(=O)N4CCCCC4)cc3)sc2c1	u	-96*	6.3µM*	u	u	u
C[C@H]1[C@@H](NS(=O)(=O)c2cccs2)CC[C@@]23CCCN2C(=O)CCC[C@@H]13	x	3	x	x	x	x
Cc1cc(C)n(-c2nc(NCC(C)O)c3c4c(sc3n2)COC(C)(C)C4)n1 (centres undefined)	0%	-10	-13%	x	u	x
CCC(=O)NC(c1cccs1)c1cc([N+](=O)[O-])c2cccnc2c1O (centres undefined)	u	-81*	u	u	u	u
Cc1ccc(C)c(N2CCN(C(=O)COc3cc(=O)n(C)c4ccccc34)CC2)c1	18µM*	-24	u	x	-24%	x
Nc1c(C(=O)OCC2CCCO2)c2nc3ccccc3nc2n1-c1ccc2c(c1)OCCO2 (centres undefined)	11%	-66*	u	x	-6%	-10%
Cc1ccc(S(=O)(=O)N2CCOCC2)cc1C(=O)OCC(=O)c1ccc[nH]1	x	-12	11µM*	x	x	x
Cc1c(NC(=S)N/N=C/C=C/c2ccccc2)c(=O)n(-c2ccccc2)n1C	6%[46.1 µM]	-18	1%	-10%	-2%[46.1 µM]	-17%
Cc1ccc(-c2cc(C(=O)N3CCOCC3)no2)cc1	x	-61*	13%	-9%	2µM*	-8%
O=C(NC(c1ccc(Cl)cc1)c1c(O)ccc2ccccc12)c1ccccc1 (centres undefined)	u	-101*	u	10µM*	u	u
COc1ccc(C(=O)CSc2nnc(C3CCCCC3)n2N)c(OC)c1	u	5	10µM*	x	u	-26%
C[C@H]1CN(c2ccccc2)C(=O)[C@H]1CC(=O)Nc1ccc(Br)cc1	-4%[46.1 µM]	x	x	x	x	x
N#C/C(=C\c1cc(Br)c(O)c(Br)c1)c1nc2ccccc2c(=O)[nH]1	1%[46.1 µM]	0	x	-11%	x	-3%
Cc1oc2c(c1C(=O)NCc1cccc(Br)c1)C1=NCCN1C=N2	13%[46.1 µM]	-5	x	i	x	-3%
NC(=O)c1nnn(Cc2cc(Cl)c(C(=O)c3ccc(Cl)cc3)c(Cl)c2)c1N	x	-91*	x	-28%	x	-17%
Cc1ccc(C2CC(c3cccs3)=NN2C(=O)CCl)cc1 (centres undefined)	u	-101*	2.8µM*	u	u	-11%
CCc1ccc(NC(=O)C2CCN(S(=O)(=O)c3cccs3)CC2)cc1	u	-65*	4.5µM*	-7%	-9%[46.1 µM]	-29%
O=C(Nc1ccc(F)c(Cl)c1)c1cc(C2CCCN(S(=O)(=O)c3ccccc3)C2)on1 (centres undefined)	x	-69*	x	i	x	-3%
SMILES	Lassa entry inh	HCMV antiviral	HCV inh	VACV mCherry inh	MARV entry inh	Vaccinia Venus
COc1ccc(C2=Nn3c(nnc3-c3ccc(OC)cc3)SC2)cc1	1.3µM*	-101*	3.5µM*	x	u	x
CC(=O)c1ccc(N2CCN(C(=O)Cn3ncc4c3-c3ccccc3OC4)CC2)cc1	x	-15	x	i	1%[46.1 µM]	-7%
Cn1c(-n2cccc2)c(-c2c(-c3ccc(F)cc3)[nH]c3c2c(=O)n(C)c(=O)n3C)c(=O)n(C)c1=O	16%[46.1 µM]	27	x	i	9%[46.1 µM]	-6%
C1=C2C[N+]3(CCCC3)CC2Cc2ccc3ccccc3c21 (centres undefined)	0%	-65*	u	-13%[1.46 µM]	u	-20%
Cc1ncc2c(c1CNS(=O)(=O)N(C)C)CCN(C(=O)/C=C/c1ccccc1)C2	x	x	x	-1%	x	14%
O=C(Cn1c(=O)c2cccn2c2ccc(F)cc21)N1CCN(c2ccccc2)CC1	2%[46.1 µM]	78	x	-2%	x	2%
COc1cc(NC(=O)c2cc3ccccc3cc2OC)ccc1NC(=O)c1cccs1	x	x	3.2µM*	x	x	x
Cc1cc(C)cc(C(=O)NC(CC(N)=O)c2ccc(N3CCN(c4ccccc4)CC3)c([N+](=O)[O-])c2)c1 (centres undefined)	x	-36	3%	-13%	x	-22%
COc1ccc(CNC(=O)C(C)OC(=O)c2cccc(N(C)C)c2)cc1 (centres undefined)	x	29	u	x	x	x
COc1ccc(NC(=O)C2Cc3c(-c4ccc5c(c4)OCO5)ccnc3O2)cc1OC (centres undefined)	x	-90*	x	-20%	x	u
CCCCNC(=O)CCn1nc(-c2ccccc2)c2ccccc2c1=O	x	x	u	i	x	1%
COc1ccc(C(=O)COc2nc(C)cc(C)c2C#N)cc1	-4%	-64*	u	x	u	x
C=CCN1C(c2ccc(OCC)cc2)=CS/C1=C(\C#N)c1nnc2n1CCCCC2	u	-60*	u	-23%	u	-21%
CCOC(=O)C1=C(C)NC2=C(C(=O)CC(c3ccc(OC)c(OC)c3)C2)C1c1ccc(C)o1 (centres undefined)	-10%	-32	13µM*	-3%	u	-6%
COc1ccc(C2=Nn3c(nnc3-c3ccccn3)SC2)cc1OC	-16%	79	-10%	x	-5%	x
COc1ccc(-c2cc(C)no2)cc1S(=O)(=O)NCc1cccs1	-19%[46.1 µM]	0	x	u	x	-23%
COc1ccc(N(C(=O)c2ccco2)C(C(=O)NC2CCCCC2)c2ccccc2)cc1 (centres undefined)	u	-77*	-14%	x	1%	-28%
Cc1onc(-c2ccccc2Cl)c1C(N)=O	10%	13	19%	x	u	-1%
CCn1c2ccccc2c2cc(C3C(C#N)=C(C)NC(C)=C3C#N)ccc21	-16%	0	11µM*	-7%	8%	-17%
CCn1cc2nc(SCC(=O)Nc3ccccc3F)n(Cc3ccc(C)cc3)c(=O)c2n1	-25%[46.1 µM]	-2	x	-17%	x	-12%
Cc1cc(O)c(C(=O)/C=C/c2ccccc2)c(=O)o1	-12%	-92*	-25%	1%	-21%	30%

Screens deposited in PubChem by National Center for Advancing Translational Sciences (NCATS).
